The values below come from PubChem BioAssay AID1076 (NMMLSC, 2008).

Active and inactive are the calls of the source.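 The calls were made as follows: active = cell event count below 40, meaning activity score above 60 where score is 100 minus count; inactive = the rest.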

A short description of the first assay: LNCaP cell loss by flow event count, confirmation, cytotoxicity control for prostate differentiation activator project, single point (AID 1076).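 Also: counts scatter-gated live cells after medium removal discards detached dead cells.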 Particulars: flow cytometry event count, 4 d, at 100 µM, stronger effect = lower value. For orientation: Flow cytometry measures light scatter and fluorescence of single cells or particles in a stream.
For `CCOc1ccc(C2SCC(=O)Nc3c2c(=O)[nH]n3C2CCCCCC2)cc1` (stereo not given), the cell event count was 18 (inactive).
On the same count and under the same terms, to `CCn1c(=O)cc(OCC(=O)N2CCN(Cc3ccc4c(c3)OCO4)CC2)c2ccccc21` belongs 12 (inactive).
The same measure, in the same setting: the figure for `Cc1cc(OCC(=O)O)c2c3c(c(=O)oc2c1)CCCC3` is 175 (inactive); for `Clc1ccc(COC(Cn2ccnc2)c2ccc(Cl)cc2Cl)cc1` (stereo not given) it is 11 (inactive).
As for `CCn1c(=O)cc(OCC(=O)N2CCC3(CC2)OCCO3)c2ccccc21`, the cell event count is 210 (inactive).
Consider `O=C(COc1ccc2ccccc2c1)N1CCN(C2CCN(Cc3ccccc3)CC2)CC1`, for which the cell event count is 35 (inactive).
With `C[C@H]1CCC/C=C/C2C[C@H](O)CC2[C@H](O)/C=C/C(=O)O1` (stereo not given in full), the cell event count is 23 (active).
As to `Cc1ccc(Cn2c(C)c3cnn(CC(=O)N4CCC5(CC4)OCCO5)c(=O)c3c2C)cc1`, the cell event count was 66 (inactive).
Still for that read-out and setting: the figure for `Cc1ccc2c(c1)[C@@H]1CN(C)CC[C@@H]1N2C(=O)Nc1cccc(C(F)(F)F)c1` is 13 (inactive); for `Cc1nc2ccccc2c(=O)n1-c1ccc(F)cc1` it is 282 (inactive).

The same assay, now with this note: flow cytometry event count, 4 d, event count, at 10 µM, stronger effect = lower value.
Take `CCOc1ccc(C2SCC(=O)Nc3c2c(=O)[nH]n3C2CCCCCC2)cc1` (stereo not given): the cell event count was determined as 101.
On the same count and under the same terms, the figure for `CCn1c(=O)cc(OCC(=O)N2CCN(Cc3ccc4c(c3)OCO4)CC2)c2ccccc21` is 240.
Same read-out and setting: the figure for `Cc1cc(OCC(=O)O)c2c3c(c(=O)oc2c1)CCCC3` is 157; for `Clc1ccc(COC(Cn2ccnc2)c2ccc(Cl)cc2Cl)cc1` (stereo not given) it is 82.
The same measure, in the same setting: the figure for `CCn1c(=O)cc(OCC(=O)N2CCC3(CC2)OCCO3)c2ccccc21` is 411; for `O=C(COc1ccc2ccccc2c1)N1CCN(C2CCN(Cc3ccccc3)CC2)CC1` it is 324; for `C[C@H]1CCC/C=C/C2C[C@H](O)CC2[C@H](O)/C=C/C(=O)O1` (stereo not given in full) it is 26.
Regarding `Cc1ccc(Cn2c(C)c3cnn(CC(=O)N4CCC5(CC4)OCCO5)c(=O)c3c2C)cc1`, the cell event count worked out at 202.
Same read-out and setting: to `Cc1ccc2c(c1)[C@@H]1CN(C)CC[C@@H]1N2C(=O)Nc1cccc(C(F)(F)F)c1` belongs 122; to `Cc1nc2ccccc2c(=O)n1-c1ccc(F)cc1`, 155.
